Unmarked numbers belong to inactive results. No rule for the calls is given here.
biological target: Lethal factor (Bacillus anthracis) (UniProt P15917); assay: Bacillus anthracis lethal factor inhibition, microsphere flow cytometry protease assay, validation at 10 µM (AID 588461); conditions: multiplex microsphere protease cleavage assay, active compounds read high
Sequence (P15917 whole entry, looked up): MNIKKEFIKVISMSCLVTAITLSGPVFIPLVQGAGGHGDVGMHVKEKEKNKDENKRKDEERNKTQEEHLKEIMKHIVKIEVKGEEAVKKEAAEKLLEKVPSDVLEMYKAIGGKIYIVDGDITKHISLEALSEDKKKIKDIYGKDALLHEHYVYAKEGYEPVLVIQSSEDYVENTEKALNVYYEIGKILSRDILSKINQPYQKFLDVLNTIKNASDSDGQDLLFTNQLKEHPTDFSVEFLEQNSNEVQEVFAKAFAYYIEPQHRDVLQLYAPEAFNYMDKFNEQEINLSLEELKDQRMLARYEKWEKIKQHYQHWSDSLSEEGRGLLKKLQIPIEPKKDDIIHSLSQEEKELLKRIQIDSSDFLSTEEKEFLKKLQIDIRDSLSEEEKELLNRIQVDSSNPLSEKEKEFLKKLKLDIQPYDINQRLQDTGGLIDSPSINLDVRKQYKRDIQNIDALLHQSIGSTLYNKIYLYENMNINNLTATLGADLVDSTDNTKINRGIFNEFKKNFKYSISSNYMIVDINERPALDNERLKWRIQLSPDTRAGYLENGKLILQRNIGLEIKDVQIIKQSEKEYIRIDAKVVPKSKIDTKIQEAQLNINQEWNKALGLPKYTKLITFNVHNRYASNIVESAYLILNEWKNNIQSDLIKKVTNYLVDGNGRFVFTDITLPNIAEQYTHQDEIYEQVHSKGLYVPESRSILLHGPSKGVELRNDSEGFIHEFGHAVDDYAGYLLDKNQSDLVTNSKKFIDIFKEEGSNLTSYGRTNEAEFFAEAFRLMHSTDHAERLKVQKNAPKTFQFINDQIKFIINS

SMILES	inhibition
O=P(c1ccccc1)(c1ccccc1)c1nc(-c2ccc(Cl)cc2)oc1N1CCOCC1	0.6%
CC1(C)Cc2ccccc2C(C(Cc2ccccc2)C(N)=O)=N1 (centres undefined)	-3.2%
CC1(C)O[C@@H]2C[C@H]3[C@@H]4C[C@H](F)C5=CC(=O)C=C[C@]5(C)[C@@]4(F)[C@@H](O)C[C@]3(C)[C@]2(C(=O)CO)O1	-6.8%
COc1ccccc1C(CC(=O)Nc1ccccc1C)c1ccc(OC(C)C)cc1 (centres undefined)	-7.4%
C[C@H]1C[C@@H]2[C@H]([C@@H](O)C[C@@]3(C)[C@H]2CC[C@]3(O)C(=O)CO)[C@@]2(C)C=CC(=O)C=C12	-0.7%
CC(=O)[C@H]1CC[C@H]2[C@@H]3CCC4=CC(=O)CC[C@]4(C)[C@H]3CC[C@]12C	3.1%
CC[C@]1(O)CC2CN(CCc3c([nH]c4ccccc34)[C@@](C(=O)OC)(c3cc4c(cc3OC)N(C=O)[C@H]3[C@@](O)(C(=O)OC)[C@H](OC(C)=O)[C@]5(CC)C=CCN6CC[C@]43[C@@H]65)C2)C1 (some centres undefined)	-12.5%
CC(=O)OCC(=O)[C@@]1(O)CC[C@H]2[C@@H]3CCC4=CC(=O)CC[C@]4(C)[C@H]3[C@@H](O)C[C@@]21C	-5.1%
CCOc1ccc(C(=O)N2CCCC2C(=O)O)cc1 (centres undefined)	1.5%
Cc1cc(-c2nn(-c3ccccc3F)cc2CN2CCCC(O)C2)c(C)s1 (centres undefined)	-0.9%
CN(C)[C@@H]1C(=O)C(C(=O)NCN2CCCC2)=C(O)[C@@]2(O)C(=O)C3=C(O)c4c(O)cccc4[C@@](C)(O)C3CC12 (some centres undefined)	-8.3%
Nc1[nH]c(=O)ncc1F	0%
Oc1ccc(COCc2ccccc2)c2cccnc12	-3.1%
Nc1cccc(C(=O)O)c1	3.3%
CCc1c(C(C)=O)oc2ccc3c(C)cc(=O)oc3c12	-2.4%
CC(=O)NC1C(OCCOc2ccc(Cl)cc2Cl)OC(COC(C)=O)C(OC(C)=O)C1OC(C)=O (centres undefined)	-0.7%
O=C(O)CCCN1C(=O)NC2NC(=O)NC21 (centres undefined)	0.4%
OC[C@@H](O)[C@@H](O[C@H]1O[C@H](CO)[C@@H](O)[C@H](O)[C@H]1O)[C@H](O)[C@@H](O)CO	3.8%
CC(=O)[C@@]1(O)CC[C@H]2[C@@H]3CCC4=CC(=O)CC[C@]4(C)[C@H]3[C@@H](O)C[C@@]21C	1.8%
CC12CCC(C(=O)N(CCC#N)CCC#N)(CC1=O)C2(C)C (centres undefined)	1.5%
COc1ccccc1N=CC1=C(O)CC(c2ccccc2)CC1=O (centres undefined)	-5%
CC(=O)N1c2ccccc2C(C)=CC1(C)C	-8.5%
CCOc1ccc2oc(-c3ccccc3)c(C(=O)O)c2c1	-3.1%
COc1ccc(O)c(N)c1	-19.6%
